Compounds without any hit were thinned out: in the full panel of roughly 83,000, 20% have a hit.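 Growth was measured after 48 h exposure to one concentration of compound in 96-well plates. Values under 10 count as active.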 Values without a mark were called inactive. Calls of active or inactive are those of the source.

The experiment has as its system T-47D breast. As to the kind of experiment: NCI-60 one-dose screen, 48 h (100 = growth as untreated, 0 = no growth, -100 = all killed). Conditions: 10 µM unless noted. The method, then: Growth inhibition of the T-47D human tumor cell line is measured as a screen for anti-cancer activity. Cells are grown in 96 well plates and exposed to the test compound for 48 hours. Compounds are tested at a single concentration, which is 10^-5 M for most compounds. The reported endpoint is percent growth (GI% or GIPRCNT), where numbers from 0 - 100% represent growth inhibition, and numbers from -100% - 0 represent cell death. For example, a value of 40 represents 60% growth inhibition. A value of 0 means no net growth occurred over the course of the experiment. A value of -40 indicates 40% of cells at the beginning of the experiment died by the end of the experiment. A value of -100 means all cells are dead at the end of the experiment.
NCI-60 Human Tumor Cell Lines Screen was performed using the standard one-dose NCI protocol, which is described in more detail at https://dtp.cancer.gov/discovery_development/nci-60/default.htm.
Compounds with GIPRCNT values below 10 were considered active. Activity score was based on GIPRCNT using the following formula: […]
Score is 0 for GIPRCNT values of 100 or above, 50 for GIPRCNT values of 0, and 100 for GIPRCNT values of -100.
With `Nc1c(C(=O)Nc2ccncc2)sc2nc3c(cc12)CCCCCC3`, the growth was 49.9%.
As for `CCCCCCCCCCCCCCCCCCOc1ccccc1CC(=O)NCC[N+]1(C)CCCC1`, the growth is 69.9%.
Next, `O=C(CSc1nnc2n1S(=O)(=O)c1ccccc1N2c1ccccc1)Nc1nc2ccc(F)cc2s1`: 98.4%.
Next, `N#Cc1cnc(NCCc2ccncc2)nc1-n1cnc2ccccc21`: 54.5%.
To `COc1ccc(C(=S)N2CCN(c3ccccc3Cl)CC2)cc1OC` belongs 79%.
For the compound `CCN1CCN(c2cc(C(=O)Nc3nc(-c4cc(OC)c(OC)c(OC)c4)cs3)cc(C(F)(F)F)c2)CC1`, the growth is 43.7%.
With `O=C1/C(=C/c2ccc(Cl)cc2)COc2ccc(O)c(O)c21`, the growth is -14.8% (active).
To `Cc1cc(N)c2cc(NC(=O)/C=C\c3ccccc3Cl)ccc2n1` belongs -58.1% (active).
To `O=S(=O)(NCCCNc1nccc(-c2c(-c3ccc(F)c(O)c3)nc3occn23)n1)c1ccccc1` belongs 101%; to `Cc1ccc(S(=O)(=O)N2CCCC2CO)cc1` (stereo not given), 100%; to `COc1cnc2c(c1)C(=O)c1c-2n(CCCNCCO)c(=O)c2ccncc12`, -4.8% (active).
With `Cc1cc(Cl)ccc1Nc1nc(C(F)(F)F)ccc1C(=O)N/N=C/c1ccc([N+](=O)[O-])cc1`, the growth is -1.52% (active).
With `CNC(=O)c1cc(Oc2ccc3nc(NC(C)=O)sc3c2)ccn1`, the growth was 90.7%.
As for `COC(=O)c1n[nH]c2ccc3nc(-c4cn[nH]c4C(F)(F)F)c4c(c3c12)CCCC4`, the growth was 57%.
As to `O=C(Cc1ccccc1)Nc1nc(O)c(/C=C2\C(=O)C=Cc3ccccc32)s1`, the growth was 90%.
Next, `CCOC(=O)C(=Cc1cccc(Cl)c1)C(=O)OCC`: -5.34% (active).
To `O=S(=O)(Nc1cc(Br)c(O)c2ccccc12)c1ccc(F)cc1` belongs 6.12% (active).
To `Oc1c(Cl)cc(Cl)c2ccc(Cn3cc(-c4cc(F)cc(F)c4)nn3)nc12` belongs 40.4%.
As to `CN(CCn1sc(=O)n(Cc2ccccc2)c1=O)Cc1ccc2c(Cl)cc(Cl)c(O)c2n1`, the growth was 44.9%.
Consider `Cc1ccc(Sc2nnc(/N=C3\C(=O)Nc4ccccc43)s2)cc1`, for which the growth was 107%.
Next, `Cc1ccc(-c2nc3nc(-c4ccc(F)cc4)nc(N4CCNCC4)c3o2)cc1`: -27.4% (active); `O=C(/C=C(/C=C/c1cccc2[nH]ccc12)OB(F)F)/C=C/c1cccc2[nH]ccc12`: 7.95% (active).
To `C#CCOc1ccc2ncnc(Nc3ccc(NC(=O)CCl)cc3)c2c1` belongs 16.2%; to `O=C(CCCCC1CCSS1)Nc1ncnc2n[nH]c(-c3ccc(Oc4ccccc4)cc3)c12` (stereo not given), 73.7%.
For the compound `O=[N+]([O-])/C(=C/C=C/c1ccccc1)c1ccccc1`, the growth is 46.4%.
To `CCCCCOc1ccc(C(=O)/C(Br)=C/C(=O)O)cc1` belongs 92.6%; to `COc1ccc(C(=O)Nc2ncc(Cc3cccc(Cl)c3)s2)cc1OC`, 3.79% (active).
Next, `COc1ccc(-c2nc(SCC(C)C)nc(N/N=C\c3ccc(F)cc3)c2C#N)cc1`: 80.7%; `N=C(N)c1ccc(-c2ccc(-c3cc(Cl)cc(Cl)c3)o2)o1`: -58.3% (active).
For `Oc1c(Cl)cc(Cl)c2ccc(Cn3cc(-c4cc(C(F)(F)F)cc(C(F)(F)F)c4)nn3)nc12`, the growth is 33.7%.
On to `COc1ccc(OC)c(C(=O)/C=C/c2cc3c(c(OC)c2OC)OCO3)c1`, for which the growth was 70.6%.
To `CC1=Nc2cnc(Nc3ccc(OCCN4CCCCC4)cc3)nc2Nc2ccccc21` belongs 66.4%; to `COc1cc2c(c(OC)c1OC)C(=O)CC(c1cccc(NC(=O)c3ccc(Br)cc3)c1)O2` (stereo not given), 10%.
To `CCN1CCN(Cc2cn(CC(=O)Nc3ccc4c(ccn4Cc4ccccc4)c3)nn2)CC1` belongs 91.1%.
To `O=C(O)c1[nH]c(=O)[nH]c(=O)c1[N+](=O)[O-]` belongs 109%; to `O=S(=O)(NCCNc1nccc(-c2c(-c3cccc(F)c3)nc3occn23)n1)c1ccc(Br)cc1`, 76.7%.
With `CCS/C(Nc1ccccc1)=C(\C#N)C(=O)N/N=C/c1ccc(Cl)cc1Cl`, the growth is 17.8%.
Next, `O=C(Nc1cccc([N+](=O)[O-])c1)c1cc2ccccc2cc1O`: 3.67% (active).
To `Cn1cc(-c2nc(-c3c[nH]c4ccncc34)cs2)c2ccccc21` belongs 12.4%.
Take `O=C1NC(=O)c2c1c1c3ccccc3ccc1c1[nH]c3ccc(Br)cc3c21`: the growth was 4.7% (active).

(Values after PubChem BioAssay (NCI).)
